Records with an inconclusive call do not appear. The source made the active and inactive calls. The call rests on the fitted dose curve; in most records, active means well fitted curve in the direction sought with a large enough effect; inconclusive means small, poorly fitted or top-dose-only effect, or another doubt; inactive means no such curve, though single readings can be large; an effect the other way counts as inactive or inconclusive. Starred links: 1 amine or outer side, 2 acyl side, 3 side chain; linkers in the order of their positions; H or OH if unused. Positions of bridges follow the written chain, without caps; N, C: chain ends. Non-standard residues stand in square brackets, D forms with d. Residues, ends and D or L forms follow the SMILES beside them. Chains are numbered I, II in the order given. Actinocin(9to1) = Cc1c2oc3c(C)ccc(C(=O)[*:1])c3nc-2c(C(=O)[*:2])c(N)c1=O; NMeV = CN[CH](C(=O)O)C(C)C; Sar = CNCC(=O)O
What was measured:
[1] = target: Glutathione peroxidase 1 (Homo sapiens) (UniProt P07203); assay: Primary qHTS Assay for Inhibitors of Recombinant Selenoprotein Glutathione Peroxidase 1 (GPX1) (AID 1845191); further: nearly all actives have a fitted effect of over 65% in size; further: potency means the concentration at half of the fitted maximal effect; on activity, negative = inhibition: on the % scale 0 is the no-effect control and ±100 the full control effect
How it was run: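 Recombinant GPX1 (10 nM final) was preincubated with compound for 30 min at room temperature, then reacted with 1 mM GSH, 0.5 mM CHP, 0.5 mM NADPH and 100 nM glutathione reductase; NADPH fluorescence (340/450 nm) was read at 0 and 15 min.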

[2] = target: Phospholipid hydroperoxide glutathione peroxidase GPX4 (Homo sapiens) (UniProt P36969); assay: Primary qHTS Assay for Inhibitors of Recombinant Selenoprotein Glutathione Peroxidase 4 (GPX4) (AID 1845192); further: nearly all actives have a fitted effect of over 65% in size
How it was run: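 GR-coupled readout: 100 nM GR, 1 mM GSH, 0.5 mM NADPH; NADPH fluorescence (ex 340/em 450 nm) read at t=0 and after 15 min RT. GPX4 200 nM, preincubated 30 min with compound; substrate 0.5 mM CHP.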

[3] = Quantitative High-Throughput drug screen in 47 multiple myeloma cell lines against the NCATS MIPE library collection: FR4_PLB cell viability assay (AID 1918924; further: nearly all actives have a fitted effect of over 35% in size; further: potency means the concentration at half of the fitted maximal effect)
How it was run: (§1)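 CellTiter-Glo luminescence (ATP) after 48 h compound exposure, 37C/5% CO2; 500 cells/well; MIPE 4.0 approved/investigational drugs pinned in; DMSO = 100%, media only = 0% viability.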

[4] = Quantitative High-Throughput drug screen in 47 multiple myeloma cell lines against the NCATS MIPE library collection: EJM_DSMZ cell viability assay (AID 1918926; further: nearly all actives have a fitted effect of over 30% in size; further: potency means the concentration at half of the fitted maximal effect)
How it was run: (§2)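 Steps: seed 500 cells per well; pin-transfer MIPE 4.0 library; incubate 48 h at 37C, 5% CO2, humidified; add CellTiter-Glo, 5 min room temperature; read luminescence.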

[5] = Quantitative High-Throughput drug screen in 47 multiple myeloma cell lines against the NCATS MIPE library collection: AMO1_DSMZ cell viability assay (AID 1918927; further: nearly all actives have a fitted effect of over 30% in size; further: potency means the concentration at half of the fitted maximal effect)
How it was run: as §2

[6] = Quantitative High-Throughput drug screen in 47 multiple myeloma cell lines against the NCATS MIPE library collection: ARP1_JJKsccF8 cell viability assay (AID 1918928; further: nearly all actives have a fitted effect of over 40% in size; further: potency means the concentration at half of the fitted maximal effect)
How it was run: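 Myeloma cells, 500 per well, were exposed to MIPE 4.0 drugs by pin transfer for 48 h at 37 °C, 5% CO2. Viability was read as ATP luminescence with CellTiter-Glo, normalised to DMSO-only (100%) and medium-only (0%) wells.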

[7] = Quantitative High-Throughput drug screen in 47 multiple myeloma cell lines against the NCATS MIPE library collection: ARD_JJKsccE7 cell viability assay (AID 1918929; further: potency means the concentration at half of the fitted maximal effect)
How it was run: as §2

[8] = Quantitative High-Throughput drug screen in 47 multiple myeloma cell lines against the NCATS MIPE library collection: Karpas620_DSMZ cell viability assay (AID 1918959); further: nearly all actives have a fitted effect of over 30% in size; further: potency means the concentration at half of the fitted maximal effect
How it was run: as §1

[9] = Quantitative High-Throughput drug screen in 47 multiple myeloma cell lines against the NCATS MIPE library collection: Delta47_JCRB cell viability assay (AID 1918925; further: nearly all actives have a fitted effect of over 45% in size; further: potency means the concentration at half of the fitted maximal effect)
How it was run: as §2

Sequence of Phospholipid hydroperoxide glutathione peroxidase GPX4 (Homo sapiens) (P36969 whole entry, looked up): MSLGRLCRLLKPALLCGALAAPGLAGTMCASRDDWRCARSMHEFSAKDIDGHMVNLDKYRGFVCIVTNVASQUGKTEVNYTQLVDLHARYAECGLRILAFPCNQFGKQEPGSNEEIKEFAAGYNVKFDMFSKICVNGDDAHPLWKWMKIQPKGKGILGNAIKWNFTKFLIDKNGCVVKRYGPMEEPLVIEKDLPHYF
Sequence of Glutathione peroxidase 1 (Homo sapiens) (P07203 whole entry, looked up): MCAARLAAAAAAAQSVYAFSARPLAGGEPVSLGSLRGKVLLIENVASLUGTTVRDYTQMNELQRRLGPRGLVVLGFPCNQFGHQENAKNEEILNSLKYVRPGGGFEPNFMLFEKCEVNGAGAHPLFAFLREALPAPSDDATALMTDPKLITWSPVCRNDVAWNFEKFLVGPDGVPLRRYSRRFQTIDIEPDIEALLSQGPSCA

COC(=O)[C@H](CCCN=C(N)N)NS(=O)(=O)c1ccc(C)cc1
inactive: Potency [1] | Potency [2] | Potency [3] | Potency [4] | Potency [5] | Potency [6] | Potency [7] | Potency [8]

COc1ccc([C@@H]2CNC(=O)C2)cc1OC1CCCC1
active: Potency [9] 3.72 µM
inactive: Potency [1] | Potency [2] | Potency [4] | Potency [5] | Potency [6] | Potency [8]

COC1=C(OC)C(=O)C(CC=C(C)CCC=C(C)CCC=C(C)CCC=C(C)CCC=C(C)CCC=C(C)CCC=C(C)CCC=C(C)CCC=C(C)CCC=C(C)C)=C(C)C1=O
inactive: activity, negative = inhibition [1] 1.94% [at 4.49 µM] | outcome [2] inactive [at 4.52 µM] | Potency [3] | Potency [4] | Potency [5] | Potency [6] | Potency [7] | Potency [8]

O=C1NC(O)CCN1[C@@H]1O[C@H](CO)[C@H](O)[C@H]1O (some centres not stated)
inactive: Potency [1] | Potency [2] | Potency [3] | Potency [4] | Potency [7] | Potency [8]

COc1cc(C[C@@H](CO)[C@H](CO)Cc2ccc(O)c(OC)c2)ccc1O
inactive: Potency [1] | Potency [2] | Potency [6]
active: Potency [9] 0.662 µM | Potency [4] 0.264 µM | Potency [7] 9.35 µM

C[C@@H]1C(=O)O[C@H]2CC34[C@H]5C[C@@H](C(C)(C)C)C36[C@H](OC(=O)[C@@H]6O)O[C@@]4(C(=O)O5)[C@]21O (some centres not stated)
inactive: Potency [1] | Potency [2] | Potency [3] | Potency [4] | Potency [5] | Potency [6] | Potency [7] | Potency [8]

CC(N[C@H]1CCCC[C@H]1NC(=O)c1ccc(Cl)cc1)c1cccc2ccccc12 (some centres not stated)
active: Potency [4] 20.9 µM | Potency [8] 0.132 µM
inactive: Potency [1] | Potency [2] | Potency [6]

COc1cc(C)c(Sc2cnc(NC(=O)c3ccc(CNC(C)C(C)(C)C)cc3)s2)cc1C(=O)N1CCN(C(C)=O)CC1 (configuration not stated)
active: Potency [4] 18.7 µM | Potency [5] 5.26 µM | Potency [6] 16.6 µM | Potency [7] 4.69 µM | Potency [8] 8.33 µM
inactive: Potency [1] | Potency [2]

CCS(=O)(=O)Nc1ccc2[nH]c(O)c(C(=Nc3ccc(CN4CCCCC4)cc3)c3ccccc3)c2c1
active: Potency [4] 6.62 µM | Potency [6] 0.743 µM | Potency [8] 1.48 µM
inactive: Potency [1] | Potency [2]

COc1cccc2c1C(=O)c1c(O)c3c(c(O)c1C2=O)C[C@@](O)(C(=O)CO)C[C@@H]3O[C@H]1C[C@H](N)[C@H](OC2CCCCO2)[C@H](C)O1 (some centres not stated)
active: Potency [3] 3.72 µM | Potency [4] 2.35 µM | Potency [6] 3.32 µM
inactive: Potency [1] | Potency [2] | Potency [5] | Potency [7] | Potency [8]

Cc1cc(C(=O)NOCCO)c(Nc2ccc(I)cc2F)n(C)c1=O
inactive: Potency [1] | Potency [2] | Potency [4]
active: Potency [5] 0.118 µM | Potency [8] 0.0059 µM

Cc1c2oc3c(C)ccc(C(=O)NC4C(=O)NC(C(C)C)C(=O)N5CCCC5C(=O)N(C)CC(=O)N(C)C(C(C)C)C(=O)OC4C)c3nc-2c(C(=O)NC2C(=O)NC(C(C)C)C(=O)N3CCCC3C(=O)N(C)CC(=O)N(C)C(C(C)C)C(=O)OC2C)c(N)c1=O (configuration not stated) (I: TVP[Sar][NMeV] / II: TVP[Sar][NMeV]; ester I:1-I:C, II:1-II:C; linker I:N-II:N via Actinocin(9to1); configuration not given here)
inactive: Potency [1] | Potency [2] | Potency [9] | Potency [4] | Potency [5] | Potency [6] | Potency [7] | Potency [8]

Nc1cccc2c1C(=O)N(C1CCC(=O)NC1=O)C2=O (configuration not stated)
active: Potency [9] 0.0037 µM | Potency [8] 0.0209 µM
inactive: Potency [1] | Potency [2]

CC(Cc1ccc(O)c(O)c1)(NN)C(=O)O (configuration not stated)
inactive: Potency [1] | Potency [2] | Potency [9] | Potency [4] | Potency [7] | Potency [8]

c1cc(CN2CCCNCCNCCCNCC2)ccc1CN1CCCNCCNCCCNCC1
inactive: Potency [1] | Potency [2] | Potency [9] | Potency [4] | Potency [7] | Potency [8]

Nc1nc(=O)n([C@H]2C[C@H](O)[C@@H](CO)O2)cc1F
inactive: Potency [1] | Potency [2] | Potency [3] | Potency [4] | Potency [7] | Potency [8]
active: Potency [6] 0.526 µM

CCN(CC)CCCCNc1ncc2c(n1)N(C)C(=O)N(c1c(Cl)c(OC)cc(OC)c1Cl)C2
active: Potency [4] 18.7 µM
inactive: Potency [1] | Potency [2] | Potency [5]

c1coc(CNc2ncnc3nc[nH]c23)c1
inactive: Potency [1] | Potency [2] | Potency [9] | Potency [4] | Potency [5] | Potency [6] | Potency [7]

CC(C)NC[C@@H](C(=O)N1CCN(c2ncnc3c2[C@H](C)C[C@H]3O)CC1)c1ccc(Cl)cc1
inactive: Potency [1] | Potency [2]
active: Potency [9] 0.0935 µM | Potency [4] 16.6 µM | Potency [6] 2.09 µM | Potency [8] 4.18 µM

O=C1c2cccc(O)c2C(=O)c2c(O)cc(CO)cc21
inactive: Potency [2] | Potency [9] | Potency [4] | Potency [5] | Potency [7] | Potency [8]
active: Potency [1] 4.09 µM

C=Cc1c(C)c2cc3nc(cc4[nH]c(cc5nc(cc1[nH]2)C(C)=C5CCC(=O)O)c(CCC(=O)OC)c4C)[C@@]1(C)C3=CC=C(C(=O)OC)[C@H]1C(=O)OC
inactive: Potency [1] | Potency [2]
active: Potency [3] 0.662 µM | Potency [4] 0.0372 µM | Potency [6] 0.743 µM | Potency [7] 0.296 µM | Potency [8] 0.187 µM

CC(Oc1ccc(O)cc1)(P(=O)(O)O)P(=O)(O)O
inactive: Potency [1] | Potency [2] | Potency [4] | Potency [6] | Potency [8]

Cn1c(Nc2ccc(C(F)(F)F)cc2)nc2cc(Oc3ccnc(-c4ncc(C(F)(F)F)[nH]4)c3)ccc21
active: Potency [3] 18.7 µM | Potency [5] 9.35 µM | Potency [6] 20.9 µM | Potency [7] 16.6 µM
inactive: Potency [1] | Potency [2]

O=C(CN1C(=O)C2(CCCC2)NC[C@H]1c1cc(F)cc(F)c1)Nc1ccc2c(c1)C[C@@]1(C2)C(=O)Nc2ncccc21
inactive: Potency [1] | Potency [2] | Potency [9] | Potency [4] | Potency [5] | Potency [6] | Potency [7] | Potency [8]

COc1cc(O)c2c(c1)C1OC1C[C@H](O)[C@H](O)C(=O)C=CC[C@H](C)OC2=O (some centres not stated)
active: Potency [3] 3.32 µM | Potency [9] 4.18 µM | Potency [4] 7.43 µM | Potency [5] 2.96 µM | Potency [6] 4.69 µM | Potency [7] 5.9 µM
inactive: Potency [1]

C[C@](Cc1c[nH]c2ccccc12)(NC(=O)OC1C2CC3CC(C2)CC1C3)C(=O)NC[C@H](NC(=O)CCC(=O)O)c1ccccc1 (some centres not stated)
inactive: Potency [1] | Potency [3] | Potency [4] | Potency [6]

CC(=O)SCC(Cc1ccccc1)C(=O)NCC(=O)OCc1ccccc1 (configuration not stated)
inactive: Potency [1]
active: Potency [3] 18.7 µM | Potency [9] 1.05 µM | Potency [4] 14.8 µM | Potency [6] 2.35 µM | Potency [7] 8.33 µM | Potency [8] 1.66 µM
